Experimental findings from PubChem BioAssay (NCI) are described below.

Compounds without any hit were thinned out: in the full panel of roughly 83,000, 20% have a hit.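 For each line, cells grew in 96-well plates with the test compound present at a single concentration for 48 hours.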 A number with no mark means an inactive call. Active and inactive are the calls of the source. How the source made its calls: active means growth percent below 10; inactive means the rest.

Holding throughout (assay): NCI-60 one-dose screen, 48 h (100 = growth as untreated, 0 = no growth, -100 = all killed)
The test system of one assay is DU-145 prostate. The following applies: 10 µM unless noted.
The test system of the next assay is MALME-3M melanoma. The following applies: 10 µM unless noted.
For another assay, the system named is MDA-MB-231 breast. The following applies: 10 µM unless noted.
Another assay relates to RXF 393 renal. The following applies: 10 µM unless noted.
A further assay relates to SF-268 CNS. The following applies: 10 µM unless noted.
The next assay concerns SF-295 CNS. The following applies: 10 µM unless noted.
The test system of the next assay is SF-539 CNS. The following applies: 10 µM unless noted.
The next assay concerns UACC-257 melanoma. As to conditions: 10 µM unless noted.
Another assay concerns M14 melanoma. The following applies: 10 µM unless noted.
A further assay concerns HCT-15 colon. As to conditions: 10 µM unless noted.
The test system of another assay is HT29 colon. The following applies: 10 µM unless noted.
Another assay relates to SNB-75 CNS. As to conditions: 10 µM unless noted.
A further assay concerns SNB-19 CNS. The following applies: 10 µM unless noted.
The next assay has as its system U251 CNS. The following applies: 10 µM unless noted.
In another assay the test system is PC-3 prostate. The following applies: 10 µM unless noted.
For another assay, the system named is UACC-62 melanoma. As to conditions: 10 µM unless noted.
A further assay relates to LOX IMVI melanoma. The following applies: 10 µM.
The test system of a further assay is SK-MEL-28 melanoma. As to conditions: 10 µM unless noted.
The test system of another assay is K-562 leukemia. The following applies: 10 µM unless noted.
For a further assay, the system named is SK-MEL-5 melanoma. As to conditions: 10 µM unless noted.

Take `COc1ccc(-c2nnc3ccc(N/N=C/c4ccc(O)cc4)nn23)cc1`: the growth in the assay on DU-145 prostate is 51.9%; in the assay with MALME-3M melanoma, 64.2%; with MDA-MB-231 breast, 60.6%; in the assay on RXF 393 renal it was 42.7%; with SF-268 CNS, 35.8%; with SF-295 CNS, 43.6%. For the same compound, the growth in the assay with SF-539 CNS was 36.4%; in the assay on UACC-257 melanoma, 82.3%; in the assay with M14 melanoma it was 56.4%; in the assay with HCT-15 colon, 26.7%; in the assay on HT29 colon, 87.4%; with SNB-75 CNS, 53.6%. Moreover, the growth in the assay with SNB-19 CNS was 67.5%; in the assay with U251 CNS, 67.6%; in the assay on PC-3 prostate, 40.5%; in the assay on UACC-62 melanoma, 58.8%; in the assay with LOX IMVI melanoma, -54.8% (active); in the assay with SK-MEL-28 melanoma it was 69.1%.
In the case of `NS(=O)(=O)c1ccc(-n2cc(-c3cccc(NC(=O)c4cc(C(F)(F)F)cc(C(F)(F)F)c4)c3)nn2)cc1`, the growth in the assay with DU-145 prostate is 69.7%; in the assay with K-562 leukemia it was 52.7%; in the assay on MALME-3M melanoma, 63.7%; in the assay on SF-268 CNS it was 45.3%; in the assay on SF-295 CNS, 31.4%; in the assay with SF-539 CNS, 35.1%. For the same compound, the growth was 91.1% with UACC-257 melanoma; 65% with M14 melanoma; 85.7% in the assay on HCT-15 colon; 46.6% in the assay with HT29 colon; 37.5% with SNB-75 CNS; 25% in the assay on SNB-19 CNS. Moreover, the growth was 11.7% with U251 CNS; 52% with PC-3 prostate; 90.5% in the assay on SK-MEL-5 melanoma; 73.8% with UACC-62 melanoma; 81.5% in the assay with SK-MEL-28 melanoma.
For `COc1ccc(C(=O)/C=C/c2ccccc2Cl)cc1S(N)(=O)=O`, the growth with DU-145 prostate is 117%; in the assay on MALME-3M melanoma it was 93.9%; in the assay on MDA-MB-231 breast, 91.9%; with RXF 393 renal, 124%; in the assay on SF-268 CNS, 92.1%; in the assay with SF-295 CNS it was 89.2%. Also, the growth with SF-539 CNS was 97.5%; with UACC-257 melanoma, 120%; in the assay on M14 melanoma, 109%; with HCT-15 colon it was 92.9%; in the assay with HT29 colon it was 109%; in the assay with SNB-75 CNS, 107%. Also, the growth is 97.4% in the assay with SNB-19 CNS; 109% with U251 CNS; 106% in the assay on PC-3 prostate; 92.9% in the assay with UACC-62 melanoma; 105% in the assay on LOX IMVI melanoma; 103% in the assay on SK-MEL-28 melanoma.
Consider `CC(=O)Nc1cccc(Nc2nc(N[C@H]3CCCc4ccccc43)c3ccccc3n2)c1`, for which the growth in the assay on DU-145 prostate was 104%; in the assay on K-562 leukemia, 94.2%; in the assay on MALME-3M melanoma, 102%; in the assay with RXF 393 renal, 120%; in the assay with SF-268 CNS, 95.5%; with SF-295 CNS it was 97.3%. Moreover, the growth was 97.2% with SF-539 CNS; 102% in the assay with UACC-257 melanoma; 101% in the assay on M14 melanoma; 97.5% in the assay with HCT-15 colon; 90.6% with SNB-75 CNS; 96.9% in the assay on SNB-19 CNS. Further, the growth was 105% in the assay on U251 CNS; 115% with PC-3 prostate; 105% in the assay on SK-MEL-5 melanoma; 92% in the assay with UACC-62 melanoma; 104% in the assay with SK-MEL-28 melanoma.
In the case of `N#Cc1c(-c2ccc(Cl)cc2)nc2n[nH]c(-c3ccc(Cl)cc3)c2c1-c1cccs1`, the growth is 65.1% in the assay with DU-145 prostate; 16.9% in the assay on K-562 leukemia; 55.6% in the assay on MALME-3M melanoma; 58.2% in the assay with RXF 393 renal; 72.9% with SF-268 CNS; 63.6% in the assay on SF-295 CNS. For the same compound, the growth was 64.1% in the assay on SF-539 CNS; 58.1% in the assay on UACC-257 melanoma; 64.6% with M14 melanoma; 41.9% with HCT-15 colon; 47% in the assay with HT29 colon; 75.1% in the assay on SNB-19 CNS. In addition, the growth in the assay with U251 CNS was 58.6%; in the assay with PC-3 prostate it was 34.3%; with SK-MEL-5 melanoma it was 40.8%; in the assay on UACC-62 melanoma, 60.9%; with SK-MEL-28 melanoma, 76.1%.
Take `O=C(/C=C/c1cccc(OCc2ccc(F)cc2)c1)c1nc2ccccc2[nH]1`: the growth is 70.3% in the assay with DU-145 prostate; -14.6% (active) with K-562 leukemia; 95.8% with MALME-3M melanoma; 57.7% in the assay with RXF 393 renal; 95.1% in the assay on SF-268 CNS; 74.2% with SF-295 CNS. The growth in the assay on SF-539 CNS is 44.7%; in the assay on UACC-257 melanoma, 76.1%; in the assay with M14 melanoma it was 13.8%; in the assay on HCT-15 colon it was -58.4% (active); with SNB-75 CNS, 116%; in the assay on SNB-19 CNS it was 68.4%. Further, the growth in the assay with U251 CNS is -70.9% (active); in the assay on PC-3 prostate, 15%; in the assay with SK-MEL-5 melanoma it was 65.5%; with UACC-62 melanoma, 72.6%; in the assay on SK-MEL-28 melanoma, 104%.
On to `C=C1CC[C@@H]2[C@]3(C)COC(c4cn[nH]c4-c4ccc(C)cc4)O[C@@H]3CC[C@@]2(C)[C@@H]1C/C=C1/C(=O)OCC1O` (stereo not given in full), for which the growth with DU-145 prostate was 37.2%; in the assay with K-562 leukemia it was 2.59% (active); with MALME-3M melanoma, -52.6% (active); in the assay on RXF 393 renal it was -31.7% (active); in the assay with SF-268 CNS, 54.2%; in the assay with SF-295 CNS, 49.5%. Also, the growth is -88.1% (active) in the assay with SF-539 CNS; -0.178% (active) in the assay with UACC-257 melanoma; -42.2% (active) in the assay on M14 melanoma; -72.9% (active) in the assay on HCT-15 colon; -6.69% (active) in the assay with HT29 colon; 87.8% in the assay on SNB-75 CNS. For the same compound, the growth with SNB-19 CNS is 37.7%; in the assay on U251 CNS, -63.3% (active); with PC-3 prostate, 37.6%; in the assay on SK-MEL-5 melanoma it was -63.9% (active); in the assay on UACC-62 melanoma, -31.3% (active); with SK-MEL-28 melanoma, 6.8% (active).
For the compound `CC1=C(C(=O)c2ccccc2)C(c2ccc(-n3cncn3)cc2)n2c(nc3ccccc32)N1` (stereo not given), the growth with DU-145 prostate was 71.7%; in the assay on K-562 leukemia, 74.6%; with MALME-3M melanoma, 81%; in the assay with RXF 393 renal, 73.6%; in the assay on SF-268 CNS, 77.1%; with SF-295 CNS, 84%. In addition, the growth with SF-539 CNS was 39.1%; in the assay with UACC-257 melanoma it was 89.1%; in the assay with M14 melanoma it was 99.2%; with HCT-15 colon it was 83.9%; in the assay with HT29 colon, 93.7%; with SNB-75 CNS, 76.4%. Also, the growth with SNB-19 CNS was 74.9%; in the assay with U251 CNS, 71.7%; with PC-3 prostate, 78.7%; with SK-MEL-5 melanoma it was 89.7%; in the assay on UACC-62 melanoma, 70.6%; in the assay with SK-MEL-28 melanoma, 106%.
